The values below come from PubChem BioAssay AID1347135 (National Center for Advancing Translational Sciences (NCATS), 2019).

Structures are written as SMILES. This is one part of the list. Inconclusive results are not listed. Active and inactive are the calls of the source. The call rests on the fitted dose curve; in most records, active means well fitted inhibition curve with a large enough effect; inconclusive means small, poorly fitted or top-dose-only effect; inactive means flat fitted curve, though single readings scatter.

A short description of this experiment: qHTS of pediatric cancer cell lines to identify multiple opportunities for drug repurposing: Orthogonal 3D viability screen for SK-N-SH cells. Conditions: SK-N-SH 3D spheroid viability, PI/Hoechst imaging, 72 h. An excerpt: Drug repurposing or repositioning has been offered as a strategy for drug development in oncology programs. This approach has special potential for childhood cancers and other rare or orphan diseases, where the expected return on new drug development has been a disincentive to pharmaceuticals. […] In this project we exploit the poly-pharmacology of drugs to discover new indications via phenotypic screening of a panel of 19 well-characterized cell lines derived from solid tumors seen in children and adolescents. The goal is to identify approved drugs with previously unrecognized anticancer properties that has the potential to reveal new mechanisms and biological processes involved in carcinogenesis or drug resistance. We employed a titration-based paradigm (quantitative high-throughput screening or qHTS), where all compounds were tested at multiple concentrations for their effect on cell viability. Concentration-response curves (CRCs) were derived directly from the primary screen, and both potency and efficacy values were used to identify compounds with robust bioactivity profiles. […] These two assays will be used to validate active compounds and assess the correlation of compound's potency in 2D vs 3D cultures on selected cell lines. Assay Submitter: Nathalia J. Martinez, National Center for Advancing Translational Sciences, National Institutes of Health, Rockville, MD, USA; email: natalia.martinez@nih.gov Shen, M et al. Quantitative high-throughput phenotypic screening of pediatric cancer cell lines identifies multiple opportunities for drug repurposing. Oncotarget 2017 Dec 19;9(4):4758-4772. PMID 29435139.
The cells were obtained from University of North Carolina (UNC), Pediatric Preclinical Testing Program (PPT), and Coriell Institute (CI). qHTS viability in 3D culture: Cells were assayed in phenol red-free growth media at a density of 1,000 cells/well, with the exception of Daoy, and SH-N-SH which were assayed at 1,500 cells/ well. Thirty muL of cells were dispensed into 384-well, ULA, round bottom plates (Corning) using a Multidrop dispenser. Plates were spun down at 1,000 rpm for 1 min and incubated at 37 degrees C, 5% CO2, under a humidified atmosphere for either 24 (Daoy) or 48 hours (all other cell lines) to allow spheroid formation. Ninety-two nanoliter of compounds and controls (neutral control DMSO or positive control bortezomib at final concentrations of 0.5 µM) were subsequently transferred via GNF Pintool. Plates were sealed using a breathable seal (Diversified Biotech, Dedham, MA) and incubated for 72 hours at 37 degrees C. Spheroid viability was first determined by high-content imaging using Hoechst 33342 and Propidium Iodide (PI, ThermoFisher Scientific), followed by addition of CellTiter-Glo 3D (Promega). Specifically, 3 µL/well of PBS containing a 1:500 dilution of both dyes was dispensed using Multidrop. Dyes were incubated for 1 hour before imaging using the Celigo Image Cytometer. Then, 20 µl of CellTiter-Glo 3D were added per well. Plates were incubated for 30 min at RT on a VWR microplate shaker (300 rpm) and analyzed for luminescence intensity using a ViewLux High-throughput CCD imager equipped with clear filters. Image analysis was done using the Celigo Tumorsphere 1+2+3 application software as previously described. […] The data were exported to Excel, and the average fluorescent intensities were used to calculate the ratio of PI over Hoechst, which was used to quantify viability. […]
For the compound `CC1(C)O[C@@H]2C[C@@H]3[C@H]4C[C@@H](F)C5=CC(=O)C=C[C@]5(C)[C@@]4(F)[C@@H](O)C[C@]3(C)[C@]2(C(=O)CO)O1`, the Potency is 456 nM (active).

As to `COC(=O)Nc1nc2ccc(Sc3ccccc3)cc2[nH]1`, the Potency was 1620 nM (active).

For `CC[C@H]1CN2CCc3cc(OC)c(OC)cc3[C@@H]2C[C@@H]1C[C@H]1NCCc2cc(OC)c(OC)cc21`, the Potency is 72.2 nM (active).

On to `CC(NCc1ccc2c(c1)nc(NC(=O)c1ccc(-c3cn[nH]c3)s1)n2CC(C)(C)O)C(C)(C)C` (stereo not given), for which the Potency was 204 nM (active).

With `CC[C@]1(O)C[C@@H]2CN(CCc3c([nH]c4ccccc34)[C@@](C(=O)OC)(c3cc4c(cc3OC)N(C)[C@H]3[C@@](O)(C(=O)OC)[C@H](OC(C)=O)[C@]5(CC)C=CCN6CC[C@]43[C@@H]65)C2)C1`, the Potency was 90.9 nM (active).
